# Source: PubChem (National Center for Advancing Translational Sciences (NCATS))
# PGK inhibitor: inhibitors of T. brucei phosphoglycerate kinase; P07378; PGK/GAPDH coupled, Kinase-Glo luminescence, 60 min; Potency, µM (series often up to 57.5 µM), for the others: at the highest dose activity change, negative = inhibition, hits mostly inhibitors; hit rate 0.043% among 380,000; AID 602233; note: potency is the fitted concentration of half-maximal effect; nearly all actives have a fitted effect of over 60% in size
#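 Recombinant glycosomal PGK reaction used 1,3-bisphosphoglycerate generated in-well by GAPDH (100nM final) in 100mM TEA pH 7.6, 5mM MgCl2, 0.01% Tween-20. After 60 minutes at room temperature, ATP was read by Kinase-Glo Plus luminescence end-point.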
# GCN5L2 inh: inhibitors of human GCN5L2 histone acetyltransferase; hit rate 0.21% among 390,000; GCN5L2 HAT assay, ThioGlo1 CoA-SH fluorescence; Q92830; Potency, µM (highest dose often 58.9 µM), without a hit: at the top dose activity change, negative = inhibition, actives largely listed as inhibitors; note: potency is the fitted concentration of half-maximal effect
# Target sequence (Q92830 whole entry, looked up): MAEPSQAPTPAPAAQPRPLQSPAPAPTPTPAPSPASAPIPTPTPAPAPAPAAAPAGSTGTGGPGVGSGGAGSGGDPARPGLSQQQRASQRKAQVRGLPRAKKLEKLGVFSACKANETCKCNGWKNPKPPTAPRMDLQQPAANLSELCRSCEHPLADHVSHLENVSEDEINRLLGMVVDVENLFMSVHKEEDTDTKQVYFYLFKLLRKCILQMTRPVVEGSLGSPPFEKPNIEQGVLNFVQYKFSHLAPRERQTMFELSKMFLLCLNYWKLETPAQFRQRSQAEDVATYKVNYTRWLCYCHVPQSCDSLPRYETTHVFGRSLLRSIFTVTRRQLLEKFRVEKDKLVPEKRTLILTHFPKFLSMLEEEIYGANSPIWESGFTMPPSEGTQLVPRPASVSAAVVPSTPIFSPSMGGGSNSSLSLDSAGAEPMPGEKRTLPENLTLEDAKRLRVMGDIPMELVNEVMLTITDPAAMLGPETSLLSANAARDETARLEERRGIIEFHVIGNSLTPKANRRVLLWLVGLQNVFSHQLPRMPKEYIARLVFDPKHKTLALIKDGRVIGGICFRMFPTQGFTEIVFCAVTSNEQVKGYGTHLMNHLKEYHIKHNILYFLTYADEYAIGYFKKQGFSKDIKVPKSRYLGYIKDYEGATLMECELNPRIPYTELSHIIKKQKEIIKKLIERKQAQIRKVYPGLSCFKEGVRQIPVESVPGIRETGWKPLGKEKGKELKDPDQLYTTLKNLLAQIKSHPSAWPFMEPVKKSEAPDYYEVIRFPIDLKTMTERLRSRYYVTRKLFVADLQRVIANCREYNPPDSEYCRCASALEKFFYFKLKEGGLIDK
#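 qHTS, 1536-well. 20nM enzyme, pH 7.5 HEPES/EDTA/Tween-20 buffer; 15 min compound preinc., RT. Start: 75uM H3(1-25), 70uM AcCoA, 50uM ThioGlo1. Read Ex340/Em540 at t=0 (autofluorescence flag) and t=20 min.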
# Pin1 inh: blocks the human prolyl isomerase Pin1 | Potency, µM (series often up to 115 µM), for the others: at the highest dose activity, negative = inhibition, usual class: inhibitors | hit rate 0.009% among 390,000 | Pin1 FP peptide displacement, HiFluor488, 10 min; active = well fitted inhibition curve with a large enough effect in the polarisation, with a control signal flat, not every such curve was filed as active; inconclusive = small, poorly fitted or top-dose-only effect, or effect the other way, or a change in a side signal; inactive = no such curve, though single readings can be large or run the other way; the % refers to the polarisation; note: potency is the fitted concentration of half-maximal effect
# hERG WT inh: inhibitors of human wildtype KCNH2 potassium channel; Q12809; U2OS, BacMam KCNH2, thallium flux FluxOr; stronger effect = lower value; activity change, % at 1.84 µM; hit rate 0.37% among 340,000;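 active = maximum activity change below -70%; inconclusive = maximum activity change between -70% and -50%; inactive = maximum activity change above -50%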
#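 U2OS cells transduced with wild-type KCNH2 virus are loaded with FluxOr dye for 45 min, and thallium flux is measured in kinetic reads before and after stimulation buffer. Rate constants are normalized to DMSO controls.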
# KCNH2 3.1 inh: KCNH2 3.1 (human) potassium channel inhibition. U2OS KCNH2 3.1, thallium flux FluxOr; stronger effect = lower value. activity change, % (tested at about 1.8 µM). hit rate 0.95% among 340,000. AID 720553;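 active = maximum activity change below -70%; inconclusive = maximum activity change from -70% to -50%; inactive = maximum activity change above -50%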;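 note: thallium influx rate constant from kinetic fluorescence after stimulation buffer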
#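 We transduce U2OS cells with the mutant 3.1 virus, culture them overnight, load FluxOr with Red40 quencher for 45 min, then add stimulation buffer and read kinetically for 2 min to derive a normalized rate constant.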
# RGS4 inh: human RGS4 inhibition | Transcreener GDP fluorescence polarization, RGS4-accelerated GTP hydrolysis | Potency, µM (doses to about 114 µM), inactives show at the highest dose activity change, negative = inhibition, hits mostly inhibitors | P49798 | hit rate 0.039% among 390,000; note: potency is the fitted concentration of half-maximal effect; nearly all actives have a fitted effect of over 75% in size
#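 MLSMR compounds (23 nl, pin-transferred) preincubated 10 min at room temperature with a 500nM (2x) first reagent, then RGS4 at 900nM (2x) plus Transcreener GDP mix added; fluorescence polarization (620/688 nm) read before and after 90 min at 30 °C.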
# Starred values were filed as active, the others as inactive; i = inactive; ? = inconclusive; · = not tested or not shown; ! = not confirmed by another sample; [ ] = dose if it differs, or a comment. This is a sample that favours compounds with a hit; in the whole collection about 1.2% have one here. Unless noted, calls come from the whole dose curve; as a rule, active = well fitted curve in the direction sought with a large enough effect; inconclusive = small, poorly fitted or top-dose-only effect, or another doubt; inactive = no such curve, though single readings can be large; an effect the other way counts as inactive or inconclusive. % is set by controls: 0 for no effect and ±100 for the full control effect.
SMILES,PGK inhibitor,GCN5L2 inh,Pin1 inh,hERG WT inh,KCNH2 3.1 inh,RGS4 inh
CCOC(=O)C1(CCOc2ccccc2)CCN(Cc2ccc(OC)cc2)CC1,9%,·,2%,-98*,-120*,-4%
COc1ccc(-c2cc(=O)c3ccccc3o2)cc1OC,·,35µM*,·,·,·,·
N[C@@H](CSS(=O)(=O)O)C(=O)O,·,35µM*!,·,·,·,?
O=C(Nc1ccccc1)N1CCC2(CC1)CCN(S(=O)(=O)c1ccccc1)CC2,·,-13%,·,·,·,·
O=C(NNC(=O)C1[C@H]2CCCC[C@@H]12)NC1CCCCC1 (some centres not stated),·,-3%,-1%,·,-76*,4%
Cc1cccc(NC(=O)CSc2nnc(CNC(=O)c3c(F)cccc3Cl)o2)c1C,-2%,-6%,-1%,·,·,5%
COc1ccc(-c2nc(S(=O)(=O)c3ccc(C)cc3)c(NCc3ccccc3)o2)cc1,·,-4%,12%,·,·,-19%
CCN(CC1CCCN(CCc2cccc(F)c2)C1)C(=O)c1cc(C)oc1C (configuration not stated),-2%,-21%,-1%,41,-29,10%
O=C(O)c1cc(O)c2c(c1)[C@H]([C@H]1c3cc(C(=O)O)cc(O)c3C(=O)c3c(O[C@@H]4O[C@H](CO)[C@@H](O)[C@H](O)[C@H]4O)cccc31)c1cccc(OC3O[C@H](CO)[C@@H](O)[C@H](O)[C@H]3O)c1C2=O (some centres not stated),?,0.71µM*,0.71µM*,8,0,-55%
Cc1oc(-c2ccccc2Cl)nc1CN1CCCC1c1ccc(F)cc1 (configuration not stated),-5%,-5%,22%,11,-4,12%
Cc1ccc(S(=O)(=O)n2nc(C)cc2C)cc1,-5%,6%,-6%,9,19,-2%
CCCCN(C(=O)COC(=O)CSc1cc(C)c2ccccc2n1)c1c(N)n(CCC)c(=O)[nH]c1=O,-8%,-4%,-16%,-25,-16,8%
CCN(CC)S(=O)(=O)c1ccc2c(c1)N(CC(=O)N1CCN(c3ccc(OC)cc3)CC1)C(=O)CO2,-3%,-5%,-6%,·,·,8%
COc1cc(NC(=O)NCCN2CCN(c3ccc(Cl)cc3)CC2)ccc1C,-2%,-8%,-2%,-38,-82*,-17%
CC(C)C[C@H](NC(=O)c1nc[nH]c1C(=O)NCC(=O)OCc1ccccc1)C(=O)OCc1ccccc1,i,-13%,1%,-121*,-3,7%
COc1ccccc1N1CCN(Cc2nc(N)nc(Nc3ccc(C)c(Cl)c3)n2)CC1,8%,-20%,4%,-7,-106*,-4%[11.4 µM]
CC(C)Cc1cc(CN2CCC(CO)(Cc3cccc(C(F)(F)F)c3)CC2)[nH]n1,-3%,1%,-1%,-105*,-83*,10%
Cc1cccc(C)c1OCC(=O)N/N=C/c1ccc2c(c1)OCO2,-1%,13µM*,2%,6,-1,9%
Cc1cc(NC(=O)CN(C)CC(=O)Nc2ccc(Cl)cc2)no1,-3%,-5%,-11%,11,-120*,-19%
COC(=O)C1=C[C@@H](C(=O)OC)C2C3=C(C(=O)[C@@]2(C)NC(=O)c2ccccc2)[C@H](C)n2c(=O)n(-c4ccccc4)c(=O)n2[C@@H]3C1 (some centres not stated),·,·,-6%,·,·,-10%
Cc1nnc(SCC(=O)NCc2ccc(N(C)C)cc2)c2nn(-c3ccccc3)c(C)c12,-1%,-6%,13%,·,·,7%
Cn1c(=O)n(C)c2cc(N3CCCCC3)c(NC(=O)c3ccc(Cl)cc3)cc21,8%,4%,2%,·,·,-4%
CCOC(=O)C1OC1C(=O)NC(CC(C)C)C(=O)NCCC(C)C (configuration not stated),·,-14%,·,·,·,·
Nc1nc(OCc2ccccc2)c2[nH]cnc2n1,-5%,5%,-8%,4,-1,6%[56.9 µM]
Cc1ccccc1NC(=O)COC(=O)C1C2CC3OC(=O)C1C3C2 (configuration not stated),i,-5%,-7%,-254*,-1,13%
SMILES,PGK inhibitor,GCN5L2 inh,Pin1 inh,hERG WT inh,KCNH2 3.1 inh,RGS4 inh
COc1ccccc1Nc1nc(N)nc(CN2CCN(Cc3ccc4c(c3)OCO4)CC2)n1,-8%,-1%,-4%,-49,-110*,?
CCOC(=O)c1c(NC(=O)c2ccccc2N(C)S(=O)(=O)c2ccccc2)sc2c1CCCC2,-9%,32µM*,10%,1,-16,6%
CCOC(=O)C1CCCN(c2ccc(NC(=O)c3snc4c(=O)[nH]c(C)nc34)cc2)C1 (configuration not stated),-9%,2.5µM*,-1%,4,11,9%
O=C1c2ccccc2CC[C@H]1CNCCc1ccc(O)cc1,·,-12%,·,·,·,4.2µM*
CCCCNC(=O)CCn1c(=O)c2ccccc2n(Cc2ccccc2C#N)c1=O,i,-9%,2%,·,·,5%
O=C(NCCCN1CCN(c2ccc(F)cc2)CC1)c1ccc2nc(Cc3ccccc3)oc2c1,10%,-6%,?,·,·,12%
CN1CCN(c2ccc([N+](=O)[O-])cc2S(=O)(=O)N2CCOCC2)CC1,-6%,-1%,3%,6,21,-11%
O=c1c2ccccc2[nH]c(=S)n1CCCN1CCC(Cc2ccccc2)CC1,·,-4%,0%,-14,-76*,-26%
Cc1cc(C)n(-c2nc(SCCN(C)C)c3c4c(sc3n2)COC(C)(C)C4)n1,-1%,?,5%,?,-137*,44%
COc1cccc(N(CC(=O)NCC2CCCO2)C(=O)CNS(=O)(=O)c2ccccc2)c1 (configuration not stated),6%,-13%,1%,-8,-70*,6%
CCCCCC(CC(=O)O)C(=O)O (configuration not stated),·,5%,·,·,·,·
Cc1nc2sc(-c3ccccc3)cc2c(=O)n1-n1cccc1,-7%,-6%,1%,1,4,25%
CCCCCCCN1C(Nc2ccccc2)=NC[C@@H]1Cc1ccccc1,-3%,-10%,3%,-30,-109*,4%
COc1ccc(-n2nc(C(=O)NCCc3cccc(C)c3)c3c4ccccc4n(C)c3c2=O)cc1Cl,-3%,-7%,-4%,·,·,19%
O=C(c1cc(F)ccc1F)C1CCCN(Cc2cccn2-c2ccccn2)C1 (configuration not stated),-3%,-2%,3%,-36,17,5%
CCOC(=O)C1CCN(C(=O)Nc2ccc3nc(-c4ccco4)c(-c4ccco4)nc3c2)CC1,?,?,?,1,-5,?
COc1ccc(-c2nnc(SCC(=O)NC(=O)NCc3ccccc3)o2)cc1,-3%,-1%,1%,-9,-118*,0%
OC[C@@H]1[C@@H](c2ccc(F)cc2)C(c2ccc(F)cc2)=NN1c1ccccc1,·,-1%[88.6 µM],·,·,·,·
COc1ccc(C[C@@H]2CN3C(=NC[C@@H]3Cc3ccc(O)cc3)N2C[C@H](C)NC(=O)CCC2CCCCC2)cc1,3%,-2%,5%,-89*,13,5%
